Screens as filed in PubChem.
In the library only some 11% were active in any assay of this set; here they are far more common.
JMJD2A Tudor = blocks the human JMJD2A Tudor domain | O75164 | AlphaScreen JMJD2A-Tudor / H3K4me3 peptide binding | Potency, µM (series often up to 114 µM), inactives show at the top dose activity change, negative = inhibition, usual class: inhibitors | actives 4.4% (n = 390,000) | AID 504339; note: % is set by controls: 0 for no effect and ±100 for the full control effect; nearly all actives have a fitted effect of over 50% in size
L3MBTL1 block = blocks human L3MBTL1; Q9Y468; AlphaScreen L3MBTL1–H3K9me1 peptide binding; Potency, µM (titrated, usually from 57.1 µM), inactives show top-dose activity, negative = inhibition, actives largely listed as inhibitors; actives 0.66% (n = 230,000); note: % is set by controls: 0 for no effect and ±100 for the full control effect; nearly all actives have a fitted effect of over 60% in size
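L3MBTL1 (50 nM) pre-complexed 30 min with biotinylated H3(1-15)K9me1 peptide (75 nM), then compounds added for 30 min at room temperature; AlphaScreen streptavidin donor/nickel chelate acceptor beads (10 ug/mL final) read after 30 min dark incubation.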
G9a inh = blocks human histone lysine methyltransferase G9a | Q96KQ7 | G9a H3K9 monomethylation, AlphaScreen, 2 h | Potency, µM (series often up to 102 µM), without a hit: at the highest dose activity, negative = inhibition, usual class: inhibitors | actives 8.8% (n = 350,000) | AID 504332; note: % is set by controls: 0 for no effect and ±100 for the full control effect; nearly all actives have a fitted effect of over 75% in size
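G9a (20 nM) preincubated 15 min RT with compounds, then 500 nM biotinylated H3K9 peptide and 20 uM SAM added; 2 h RT reaction. Monomethyl-H3K9 product detected by AlphaScreen with anti-H3K9me1 antibody, streptavidin donor and anti-rabbit IgG acceptor beads.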
BAZ2B block = blocks human BAZ2B | Q9UIF8 | AlphaScreen BAZ2B-H3K14Ac peptide displacement | Potency, µM (highest dose often 114 µM), inactives show at the top dose activity change, negative = inhibition, most hits filed as inhibitors | actives 4.4% (n = 360,000) | AID 504333; note: % is set by controls: 0 for no effect and ±100 for the full control effect; nearly all actives have a fitted effect of over 60% in size
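AlphaScreen luminescence quantifies BAZ2B engagement of H3K14Ac peptide; the protein and biotinylated peptide are both at 50 nM final, buffer PBS pH 7.4 with 0.01% Tween-20, all steps at room temperature.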
HP1b chromo inh = HP1-beta chromodomain-methylated histone interaction inhibition; Potency, µM (series often up to 114 µM), without a hit: at the highest dose activity change, negative = inhibition, hits mostly inhibitors; actives 0.56% (n = 390,000); P83916; AID 540317; AlphaScreen HP1-beta / biotin-H3K9me3 peptide binding; note: nearly all actives have a fitted effect of over 70% in size
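HP1-beta protein (50 nM final) preincubated 30 min at room temperature with biotinylated H3(1-18)K9me3 peptide (50 nM) in PBS pH 7.4, 0.01% Tween-20, then compound added for 30 min. AlphaScreen streptavidin donor/nickel chelate acceptor beads (10 ug/mL final), 30 min dark, luminescence read.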
Starred values were filed as active, the others as inactive; ? = inconclusive; · = no result given; [ ] = dose if it differs, or a comment. Calls come from the whole dose curve; as a rule, active = well fitted inhibition curve with a large enough effect; inconclusive = small, poorly fitted or top-dose-only effect; inactive = no such curve, though single readings can be large or run the other way. Potency is the fitted concentration of half-maximal effect.

SMILES	JMJD2A Tudor	L3MBTL1 block	G9a inh	BAZ2B block	HP1b chromo inh
CCCCN(CCCC)CCNC(=O)Cn1nc(CC)n2c(cc3sccc32)c1=O	-16.7%	·	35.0%[59 µM]	1.2%	52.1%
CCc1ccc(NC(=O)COc2coc(CN3CCc4ccccc4C3)cc2=O)cc1	-6.1%	-2.4%	56.2µM*	4.6%	18.5%
O=C(CC1C(=O)NCCN1Cc1ccccc1C(F)(F)F)NC1CCCC1 (stereo unspecified)	-9.0%	·	44.7µM*	-18.5%	39.4%
Fc1ccc(-c2n[nH]c(=S)n2Cc2ccccc2)cc1	17.8µM*	·	?	-1.0%	6.1%
COc1ccccc1CNC(=O)c1ccc2c(c1)CCN2S(=O)(=O)c1ccc(Cl)cc1	-20.8%	·	7.8%[59 µM]	-1.8%	34.2%
Oc1ccc(F)c2cccnc12	10µM*	?	-4.1%[59 µM]	15.8µM*	-18.0%
CC(=O)Nc1ccc(S(=O)(=O)Nc2nc3ccccc3nc2N2CCCC2)cc1	-10.7%	9.2%	-28.4%[59 µM]	-5.6%	38.5%
Cc1ccc(-n2cc(CN(C)Cc3ncc[nH]3)c(-c3cccc(C)c3)n2)cc1	31.6µM*	?	?	50.1µM*	-3.1%
Cc1nn(C)c2c1c(C(F)(F)F)cc(=O)n2C(C)C(=O)NCCc1ccc(Cl)cc1 (stereo unspecified)	-18.7%	·	3.9%[59 µM]	2.0%	-23.6%
O=c1[nH]cnc2c1sc(=S)n2-c1ccccc1	89.1µM*	9.6%	2.24µM*	6.4%	-35.6%
CC1Cc2ccccc2N1CC(=O)N(C)c1c(N)n(Cc2ccccc2)c(=O)[nH]c1=O (stereo unspecified)	-31.0%	?	6.6%[12.7 µM]	3.2%	-1.7%
COC(=O)CSc1nc2ccc(N)cc2s1	-18.3%	-14.2%	17.8µM*	-15.7%	25.9%
CCn1c(SCC(=O)N2CCCCC2C)nnc1-c1ccco1 (stereo unspecified)	-13.4%	·	35.5µM*	4.2%	18.6%
CSc1ccc(CNC(=O)Cn2c(-c3cccs3)cc3cc(F)ccc32)cc1	-1.7%	·	7.7%[59 µM]	3.8%	41.8%
O=C(NCC(c1cccnc1)N1CCc2ccccc21)c1ccc(F)cc1 (stereo unspecified)	-12.5%	·	-1.7%[59 µM]	10.8%	26.3%
COc1ccccc1OCCn1c(SCC(=O)O)nc2ccccc21	-45.8%	?	39.8µM*	?	15.3%
CCc1nc(Nc2ccccc2)c2oc3ccccc3c2n1	2.1%	8.0%	-23.0%[59 µM]	-7.5%	44.8%
Cc1cc(Sc2nc(N)ncc2[N+](=O)[O-])ncn1	1.3%	0.1%	31.6µM*	?	33.3%
O=C(Oc1cccnc1)c1ccc([N+](=O)[O-])cc1	-13.8%	-4.4%	10µM*	?	19.6%
O=c1[nH]c(-c2ccc(F)cc2)nc2c1sc(=S)n2-c1ccccc1	?	6.7%	39.8µM*	50.1µM*	17.9%
Cc1cc(C(=O)NNc2c(Cl)cccc2Cl)no1	9.0%	8.4%	28.2µM*	-1.9%	42.4%
Cc1ccccc1OCC(=O)N(Cc1ccc(N(C)C)cc1)CC1CCCO1 (stereo unspecified)	44.7µM*	·	15.8µM*	31.6µM*	?
COc1ccc(-c2csc(N3CCN(c4cc5c(cc4Cl)nc(-c4ccncc4)n5CCOCCO)CC3)n2)cc1	-23.2%	-7.2%	28.2µM*	50.1µM*	20.5%
CCCCn1cnc2c1c(=O)n(C)c(=O)n2C	-13.5%	9.4%	6.4%[59 µM]	-2.3%	7.1%
Cc1ccc(NC(=O)c2cc(S(=O)(=O)N3CCc4ccccc43)cn2C)c(Cl)c1	0.7%	·	-30.4%[59 µM]	-36.3%	15.5%
SMILES	JMJD2A Tudor	L3MBTL1 block	G9a inh	BAZ2B block	HP1b chromo inh
CN(CP(=O)(O)CN(C)S(C)(=O)=O)S(C)(=O)=O	50.1µM*	-4.4%	-45.0%[12.7 µM]	89.1µM*	8.9%
COC(=O)CN1C(=O)N/C(=C/c2ccc(C)o2)C1=O	-28.5%	·	25.1µM*	2.3%	-15.8%
O=C(Nc1nnc(C2CC2)o1)c1ccc(S(=O)(=O)N2CCCc3ccccc32)cc1	-22.8%	-2.1%	-11.9%	50.1µM*	44.5%
COC(=O)C(=N/Nc1ccccc1C(=O)OC)/C(C)=N/O	2.9%	·	50.1µM*	-15.3%	12.5%
O=S(=O)(c1ccc(Oc2ccc3c(c2)OCO3)c(S(=O)(=O)N2CCOCC2)c1)N1CCOCC1	-30.0%[57.1 µM]	·	·	·	7.0%[57 µM]
Cc1cnn(C(=O)c2cc(-c3ccccn3)nc3ccc(Cl)cc23)c1	-15.1%	-2.8%	?	56.2µM*	13.4%
CC(C)c1ccc(/C=N/N2CCN(c3ccccn3)CC2)cc1	-27.6%	-10.8%	?	-23.4%	5.9%
COC(=O)C1=C(C)N(c2ccc(C)c(C)c2)/C(=C/c2ccco2)C1=O	-34.3%	·	?	?	-10.8%
Cc1ccc(C(=O)CSc2nsc(C)c2C#N)cc1	-19.8%	12.4%	4.47µM*	5.1%	-25.9%
CCOC(=O)c1cc2c(ccn2C)n1CC(=O)N1CCN(c2ccccc2)CC1	-20.2%	-4.7%	?	-4.7%	14.5%
COc1cc2nc(C3CCC3)nc(N3CCN(c4ccccc4OC)CC3)c2cc1OC	?	28.2µM*	?	?	-20.7%
C=CCN1C(=O)C(CC(=O)Nc2ccc(OCCC)cc2)N(CCCN2CCN(Cc3ccccc3)CC2)C1=S (stereo unspecified)	?	·	?	10µM*	-20.9%
O=C(COc1ccccc1)N=C1SC2CS(=O)(=O)CC2N1c1ccccc1 (stereo unspecified)	-8.1%	·	5.7%	-1.4%[57.1 µM]	63.2%
CC(=O)N[C@@H]1C(O[C@H]2O[C@H](C(=O)O)C(O)[C@H](O)[C@H]2O)[C@H](O)[C@@H](CO)O[C@H]1O[C@@H]1C(C(=O)O)O[C@@H](O[C@H]2[C@H](O)[C@@H](CO)OC(O)[C@@H]2NC(C)=O)[C@H](O)[C@H]1O (stereo partly specified)	·	·	-44.3%[12.7 µM]	·	·
CC(OC(=O)/C=C/c1ccc(Br)cc1)C(=O)N1CCOCC1 (stereo unspecified)	-3.6%	1.7%	-25.2%	-1.8%	15.4%
COc1ccc(C(=O)Oc2ccc(C(c3c(C)[nH][nH]c3=O)c3c(C)[nH][nH]c3=O)cc2)cc1	-36.0%	·	-29.7%[59 µM]	-29.5%	2.7%
CC(=O)C1=C(O)C(=O)N(c2ccc(S(=O)(=O)Nc3nccs3)cc2)C1c1ccc(F)cc1 (stereo unspecified)	-15.9%	-9.7%	56.2µM*	-28.6%	3.0%
Cc1nc2ccc(NC(=O)N3CCOCC3)cc2nc1C	-22.8%	-1.0%	0.0%	-11.0%	13.8%
O=C(C1CCN(Cc2ccccc2O)CC1)N1CCN(Cc2ccc3c(c2)OCO3)CC1	2.82µM*	·	6.31µM*	?	?
COC(=O)C1=C(C(=O)OC)C2(OC1c1cccc(F)c1)C(=O)c1ccccc1C2=O (stereo unspecified)	0.0%	·	25.1µM*	0.2%	23.9%
N#CCCn1cc(C(=O)CN2C(=O)C(=O)N(C3CCCC3)C2=O)c2ccccc21	-14.6%	-11.6%	50.1µM*	-5.0%	-1.9%
Cc1ccc(NS(=O)(=O)c2cccc(F)c2)cc1C	-1.4%	·	·	·	·
CNc1ncnc2ccc(-c3c(C)noc3C)cc12	·	-4.9%	2.0%[12.7 µM]	?	·
OCc1ccc(O)c2ncccc12	39.8µM*	17.8µM*	1.1%[0.501 µM]	1.41µM*	20.8%
CCNc1ncc2nc(-c3ccc(OC)cc3)c(=O)n(Cc3cccc(OC)c3)c2n1	·	·	7.4%[12.7 µM]	·	·
CCN(CC)CCOCCOC(=O)C(CC)(CC)c1ccccc1 (tested in a mixture with another compound)	·	·	-0.6%[59 µM]	·	·
Cc1ccc(NC(=O)c2cncc(Br)c2)c(O)c1	-19.7%	-4.1%	3.5%	-15.5%	11.4%
COCCN(C(C)=O)c1nnc(-c2ccccn2)s1	-30.4%	-6.7%	-14.3%[59 µM]	56.2µM*	28.6%
Cc1cc(C)c(CSc2nnc(C)n3c2cc2occc23)c(C)c1	?	·	?	39.8µM*	?
COc1cc(/C=C(\C#N)c2nc3ccccc3o2)ccc1O	?	-29.3%	·	44.7µM*	-8.8%
